In the library only some 4.1% were active in any assay of this set; here they are far more common.
Beta cell apopt – blocks beta cell apoptosis. AID 435005. 300,000 tested, 0.8% active. INS-1E cytokine-induced death, ATP luminescence, 48 h; percent of positive-control rescue, neutral wells zero. protection from apoptosis, % (no concentration beside the values);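 active means Every replicate reaches about 75%, or at least half do and their mean reaches it too, limit read from the data; inconclusive means At least half of replicates reach the limit but their mean does not; inactive means Under half of replicates reach the limit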;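 further: 0% = cytokine-treated negative control wells and 100% = positive control rescue; higher means more ATP so stronger rescue from cytokine killing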
aSyn UTR inh – 5' untranslated region of α-synuclein, MLPCN primary screen. alpha-synuclein 5'UTR reporter, inhibitor activity. inhibition, % (tested at 7.5 µM). 300,000 tested, 0.82% active. AID 1813; in the data active means inhibition above about 60%; inconclusive means no clear call, values can overlap the other calls;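 further: H4 neuroglioblastoma cells stably carrying SNCA 5'UTR luciferase fusion; 0% = DMSO wells and 100% = positive control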
Mdm2-MdmX inh – inhibitors of human Mdm2/MdmX interaction. O15151+Q00987. SaOS-2 split-luciferase Mdm2/MdmX complementation, luminescence. inhibition, % at 8 µM. 330,000 tested, 3% active;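 active means inhibition of at least 50% at 8 µM in the primary screen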
Target sequence (O15151 whole entry, looked up): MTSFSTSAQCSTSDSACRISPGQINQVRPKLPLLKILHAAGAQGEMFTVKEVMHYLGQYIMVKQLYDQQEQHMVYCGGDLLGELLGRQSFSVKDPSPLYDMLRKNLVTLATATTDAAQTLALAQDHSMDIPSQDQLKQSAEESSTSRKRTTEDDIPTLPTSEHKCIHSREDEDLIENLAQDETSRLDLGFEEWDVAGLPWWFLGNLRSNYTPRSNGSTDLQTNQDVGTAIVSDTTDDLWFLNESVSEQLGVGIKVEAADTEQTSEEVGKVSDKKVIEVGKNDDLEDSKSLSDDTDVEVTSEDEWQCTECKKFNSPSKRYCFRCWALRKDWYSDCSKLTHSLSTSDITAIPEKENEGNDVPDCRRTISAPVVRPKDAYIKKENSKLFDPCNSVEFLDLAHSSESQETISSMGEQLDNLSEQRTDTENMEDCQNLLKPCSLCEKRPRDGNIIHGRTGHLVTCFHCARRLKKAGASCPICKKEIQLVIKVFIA
Target sequence (Q00987 whole entry, looked up): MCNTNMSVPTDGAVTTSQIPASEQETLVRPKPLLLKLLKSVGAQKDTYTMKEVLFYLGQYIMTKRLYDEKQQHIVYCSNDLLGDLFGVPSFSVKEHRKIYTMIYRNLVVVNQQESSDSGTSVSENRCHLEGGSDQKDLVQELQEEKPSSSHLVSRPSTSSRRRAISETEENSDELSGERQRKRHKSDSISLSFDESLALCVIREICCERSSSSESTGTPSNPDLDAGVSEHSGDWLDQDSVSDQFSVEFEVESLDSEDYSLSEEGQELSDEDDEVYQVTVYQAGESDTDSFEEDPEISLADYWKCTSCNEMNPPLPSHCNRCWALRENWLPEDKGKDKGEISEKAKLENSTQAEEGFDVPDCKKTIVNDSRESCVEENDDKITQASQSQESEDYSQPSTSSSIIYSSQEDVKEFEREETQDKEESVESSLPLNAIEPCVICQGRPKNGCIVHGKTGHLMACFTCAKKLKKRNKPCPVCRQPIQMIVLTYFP
CSC inhib – blocks cancer stem cells; cancer stem cell-like cells viability, luminescence; inhibition, % at 7.5 µM; 300,000 tested, 1.1% active; AID 2717; in the data active means inhibition above about 75%; inconclusive means no clear call, values can overlap the other calls; tested in HMLE shEcad cells
A1 inh – inhibitors of the anti-apoptotic protein A1, read as caspase activation | MEF A1-2A-BIM cells, Caspase-Glo 3/7 luminescence, 3 h; percent of clofoctol response, vehicle zero | caspase activation, % (concentration not given with the values) | 330,000 tested, 0.066% active | AID 2462;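 active means over half of replicate activation scores above 10%, or exactly half above 10 with the replicate mean above 10; inconclusive means replicate mean below 10 yet half the replicates above 10; inactive means over half of replicates below 10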
Mdm2-MdmX conf – human Mdm2/MdmX binding inhibition, confirmed. shares compounds with Mdm2-MdmX inh. luminescent assay. inhibition, % at 8 µM. 10,000 tested, 55% active. AID 489028; in the data active means inhibition above about 40%
FLuc counter – full-length luciferase inhibition in Mdm2/MdmX counter-screen; shares compounds with Mdm2-MdmX inh; SaOS-2 full-length luciferase counterscreen, luminescence; inhibition, % at 8 µM; 6,200 tested, 77% active;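 active means mean inhibition at 8 µM reaching about 37%, which flags the compound as non-specific, limit read from the data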;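 further: p53-null SaOS-2 cells with luciferase driven by a doxycycline-inducible promoter; compound on cells about two nights before reading with doxycycline added after day one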
* marks the source's active call; other numbers are inactive results; ? = inconclusive; nt = not tested or not shown.

SMILES	Beta cell apopt	aSyn UTR inh	Mdm2-MdmX inh	CSC inhib	A1 inh	Mdm2-MdmX conf	FLuc counter
CCCC[C@H](CN[C@@H](CNC)[C@H](C)CC)NCCC12CCC(CC1)C2	72.5	-42.6	98.5*	10.0	-0.2	98.0*	50.4*
O=C(Nc1nnc(Cc2ccccc2F)s1)Nc1ccccc1F	7.1	-98.6	12.5	57.8	0.4	nt	nt
CN(CC(=O)Nc1ccccc1Br)C(=O)c1ccccc1-c1nc2ccccc2s1	-5.0	10.5	-0.5	-35.7	-0.5	nt	nt
O=C(N/N=C/c1ccc[nH]1)c1ccccc1OCc1ccc(F)cc1	-6.4	11.1	-14.0	-6.4	1.0	nt	nt
CCN(C(=O)c1cccc(S(=O)(=O)N2CCCCC2)c1)C1CCS(=O)(=O)C1 (centres undefined)	nt	1.1	-4.4	nt	nt	nt	nt
CC1CCCC(C)N1CCCNC(=O)c1csc2c1CCCCC2 (centres undefined)	-2.3	-8.7	-11.9	3.8	-0.3	nt	nt
CC(C)(C)C(=O)O/N=C(\N)Cc1ccc(-c2csnn2)cc1	-7.2	2.1	76.6*	1.4	1.2	17.8	nt
O=C(CCN1C(=O)C2CCCCC2C1=O)N1CCN(S(=O)(=O)c2c(F)cccc2F)CC1 (centres undefined)	-3.3	-26.1	-7.3	-8.8	1.2	nt	nt
CCN1C(=O)[C@H]2[C@@H](c3ccc(-c4ccc(Cl)c(Cl)c4)cc3)N[C@@](CC(C)C)(C(=O)OC)[C@H]2C1=O	-4.2	24.9	36.0	15.5	1.3	nt	nt
Fc1ccc(/C=C2\CCCC3=C2Nc2ncnn2C3c2ccc(F)cc2)cc1 (centres undefined)	2.8	11.5	98.6*	-0.6	2.1	47.4*	1.0
COc1ccc(OC)c(C(C[N+](=O)[O-])c2c(C)cc3ccccn23)c1 (centres undefined)	1.3	0.7	68.1*	22.8	-0.6	49.5*	11.4
COc1cc(C(=O)O/N=C(\N)c2ccccn2)cc(OC)c1OC	-1.3	-33.6	67.4*	0.7	-0.5	-1.6	nt
CCOC(=O)CCc1nc2ccccc2[nH]1	-7.3	-6.4	-6.0	-4.3	1.1	nt	nt
CC1CC(C)CN(S(=O)(=O)c2ccc(C(=O)N(C)Cc3ccccc3)cc2)C1 (centres undefined)	3.0	nt	-12.8	-10.7	2.2	nt	nt
COc1ccc2cc(C(N)=O)c(=Nc3ccc(C)cc3)oc2c1	-2.5	-61.7	54.0*	0.4	0.5	46.4*	35.2
COc1cccc(-c2ccc3ncnc(NCc4cccnc4)c3c2)c1	-7.4	nt	68.5*	nt	-1.7	48.4*	22.6
COc1ccc(CNC(=O)COC(=O)CN2C(=O)NC3(CCCC3)C2=O)cc1	-3.7	nt	-1.0	nt	0.0	nt	nt
O=[N+]([O-])c1ccc(Oc2cccc(F)c2)c2ccncc12	-6.1	8.4	58.0*	-2.0	-0.4	26.5	nt
N#Cc1ccccc1NC(=O)COc1ccccc1C(=O)Nc1ccccc1	-2.0	nt	-29.8	4.0	1.7	nt	nt
COc1ccc(-n2nnnc2-c2cccc(OC)c2)cc1	6.0	64.3*	56.1*	-2.1	2.9	54.5*	66.5*
Cc1ccc(S(=O)(=O)N2CCC(C(=O)Nc3nnc(C)s3)CC2)cc1	-0.6	-1.0	5.5	nt	0.2	nt	nt
O=C(NCCN1CCOCC1)c1ccc(/C=C2\Sc3ccccc3N(Cc3ccccc3F)C2=O)cc1	-2.4	5.4	59.8*	45.7	-1.2	8.8	nt
COc1ccc(-c2cn[nH]c2-c2ccc(OCc3ccccc3)cc2O)cc1OC	6.7	28.8	53.0*	43.5	0.3	55.4*	43.4*
Cc1ccc2c(c1)c(N=NC(N)=S)c(O)n2Cc1ccccc1	3.1	23.0	34.8	-4.3	0.3	nt	nt
N=c1c2c(n(Cc3ccc([N+](=O)[O-])cc3)c3c1CCC3)CCCC2	3.8	-12.5	8.6	-1.7	0.2	nt	nt
SMILES	Beta cell apopt	aSyn UTR inh	Mdm2-MdmX inh	CSC inhib	A1 inh	Mdm2-MdmX conf	FLuc counter
C[C@@H]1COC(=O)[C@@H](NC(=O)OCC2c3ccccc3-c3ccccc32)C/C=C\C[C@@H](CC(=O)N(CCO)Cc2ccccc2)C(=O)N1	69.8	nt	0.8	nt	0.4	nt	nt
CC(=O)Nc1ccc(NC(=O)C(C)OC(=O)CNS(=O)(=O)c2ccc(Br)cc2Cl)cc1 (centres undefined)	-2.3	-8.1	1.6	0.5	-0.1	nt	nt
Cc1cc(C)nc(SC2=CS(=O)(=O)c3ccccc32)n1	-35.6	-120.0	46.1	44.4	0.4	nt	nt
COc1ccccc1[C@H]1C(c2cccc(C)c2)=NN(c2ccccc2)[C@@H]1CO	nt	nt	55.9*	nt	nt	35.8	nt
CN1CCN(S(=O)(=O)c2ccc(Sc3nnnn3-c3ccccc3)c([N+](=O)[O-])c2)CC1	nt	-21.6	88.0*	46.4	-0.3	77.3*	56.1*
C=CCc1cccc(/C=N/NC(=O)CNc2ccccc2)c1O	90.0*	73.9*	55.6*	63.3	-0.4	55.3*	32.9
O=c1[nH]c(/C=C/c2ccc(OC(F)F)cc2)nc2c1cnn2-c1ccccc1	2.6	16.6	66.4*	1.9	-0.5	-1.0	nt
Cc1ncc(CO)c(/C=N/NC(=O)c2cc3c(s2)CCCC3)c1O	88.3*	36.0	58.4*	72.4	0.8	42.5*	50.7*
O=[N+]([O-])c1cc(CN2CCCC2)c2cccnc2c1O	4.7	nt	nt	33.5	0.1	nt	nt
CCc1nn(CC(=O)NCc2cccnc2)c(=O)c2cc3occc3n12	1.7	9.1	7.6	-1.9	0.9	nt	nt
O=C(CN1C(=O)/C(=C\c2cccc(Br)c2)Oc2ccccc21)NCCCN1CCOCC1	nt	-43.9	63.2*	34.6	0.8	10.7	nt
COc1cc(/C=C/C(=O)OCC(=O)c2ccc(S(=O)(=O)N3CCCCC3)cc2)cc(OC)c1OC	nt	nt	56.0*	nt	nt	34.5	nt
CC1C/C(=C/c2ccncc2)C(=O)/C(=C/c2ccncc2)C1 (centres undefined)	111.9*	-106.6	99.0*	77.5*	0.3	99.2*	51.2*
COc1ccccc1N(Cc1ccccc1)S(=O)(=O)c1cccc(C(=O)Nc2ccc(C)cn2)c1	23.2	25.9	54.9*	2.4	0.0	36.5	nt
CC(=O)c1cccc(NC(=O)CNC(=O)c2sc3ccccc3c2Cl)c1	nt	2.0	76.4*	-3.2	-0.4	48.2*	55.5*
O=C(CCC(=O)c1ccc(Cl)cc1)OCc1nc2ccsc2c(=O)[nH]1	nt	12.5	23.1	-12.8	0.1	nt	nt
C(=N\Nc1nc2ccccc2s1)/c1ccccn1	nt	100.9*	94.4*	93.9*	-7.8	95.5*	48.1*
CCNCCNC(=O)c1c(O)c2ccccc2n(CC)c1=O	2.4	3.1	-42.0	-7.4	0.4	nt	nt
C[C@H](CO)N1C[C@H](C)[C@@H](CN(C)C(=O)NC2CCCCC2)Oc2ccc(NS(C)(=O)=O)cc2C1=O	-4.2	nt	5.1	nt	-0.1	nt	nt
N=c1n(CCN2CCCCC2)c2ccccc2n1CC(=O)c1cccc([N+](=O)[O-])c1	43.3	-15.9	73.0*	7.2	-0.7	15.2	nt
CC(C)c1onc(C(=O)N2CCN(C(c3ccccc3)c3ccccc3)CC2)c1[N+](=O)[O-]	-2.3	-11.5	74.0*	49.4	-0.5	94.5*	63.9*

Source: PubChem
